Laboratory results from PubChem BioAssay.
Unmarked numbers belong to inactive results. Calls of active or inactive are those of the source. Rule as the data show it: active = fold change permeability below about 0.7 or above about 1.3; inactive = in between.

assay: compounds altering in vitro BBB leakiness – cell-based, FITC-avidin fluorescence, HTS, primary screen (AID 1963498); details: brain endothelial barrier, actives lie on both sides; also: test concentration not given here

| Compound | fold change permeability |
| --- | --- |
| CN1CCC(=C2c3ccccc3CCn3c(C=O)cnc32)CC1 | 1 |
| NCCS(=O)O | 1 |
| Cc1ccc(S(=O)(=O)Nc2ccccc2N2CCCCC2)s1 | 1 |
| CCOC(=O)C1=C[C@]2(CC)CCCN3CCc4c(n1c1ccccc41)[C@@H]32 | 1.8 (active) |
| CC(=O)[C@H]1CCC2C3CC=C4C[C@@H](OS(=O)(=O)O)CC[C@]4(C)C3CC[C@@]21C (some centres undefined) | 1 |
| CC(C)[C@H]1c2ccc(F)cc2CC[C@@]1(CCN(C)CCCc1nc2ccccc2[nH]1)OC(=O)C1CC1 | 1.3 (active) |
| Cc1ccc(/C(=C\CN2CCCC2)c2ccccn2)cc1 | 0.8 |
| CCCCCCCCCCCCCCCCCCOP(=O)([O-])OC1CC[N+](C)(C)CC1 | 0.9 |
| NC(N)=Nc1nc(CSCC/C(N)=N/S(N)(=O)=O)cs1 | 0.9 |
| CCC(=O)OCC(=O)[C@@]1(OC(=O)CC)[C@H](C)C[C@H]2[C@H]3[C@H]([C@@H](O)C[C@@]21C)[C@@]1(C)C=CC(=O)C=C1C[C@H]3Cl | 1.5 (active) |
| NC/C=C/C(=O)O | 0.8 |
| COC(=O)C1=C(C)NC(C)=C(C(=O)OCCN(C)Cc2ccccc2)C1c1cccc([N+](=O)[O-])c1 (centres undefined) | 1 |
| Oc1cc(O)c2c(c1)O[C@H](c1ccc(O)c(O)c1)[C@@H](O)C2 | 0.8 |
| CN1C2CCC1CC(OC(=O)c1c[nH]c3ccccc13)C2 (centres undefined) | 1.6 (active) |
| CC(C)(C)c1cc(/C=C(\C#N)C(N)=S)cc(C(C)(C)C)c1O | 1.5 (active) |
| NC(N)=NCCCCN=C(N)N | 1.2 |
| CC(C)(C)NCC(O)c1cc(O)cc(O)c1 (centres undefined) | 0.8 |
| COc1ccc(S(=O)(=O)Nc2c(C)cc(C)cc2C)cc1 | 1.4 (active) |
| C[C@H](Cc1ccccc1)Nc1ncnc2c1ncn2[C@@H]1O[C@H](CO)[C@H](O)C1O (some centres undefined) | 1.3 (active) |
| CCCCCCCC/C=C\CCCCCCCC(=O)NCCO | 1.2 |

| Compound | fold change permeability |
| --- | --- |
| Oc1ccc2ccccc2c1SSc1c(O)ccc2ccccc12 | 1.6 (active) |
| O=c1[nH]c2cc(C(F)(F)F)ccc2n1-c1cc(C(F)(F)F)ccc1O | 1.3 (active) |
| NC(N)=NC(N)=Nc1cccc(Cl)c1 | 1.2 |
| C=C1C[C@@]23CC[C@H]4[C@@](C)(CCC[C@@]4(C)C(=O)O[C@@H]4O[C@H](CO)[C@@H](O)[C@H](O)[C@H]4O)[C@@H]2CC[C@]1(O[C@@H]1O[C@H](CO)[C@@H](O)[C@H](O)[C@H]1O[C@@H]1O[C@H](CO)[C@@H](O)[C@H](O)[C@H]1O)C3 | 1.7 (active) |
| CC1CCc2nc(N)c(C#N)c(-c3cccnc3)c2C1 (centres undefined) | 1 |
| CC(=O)Oc1ccccc1C(=O)O | 1 |
| Cc1nc2n(c(=O)c1CCN1CCC(c3noc4cc(F)ccc34)CC1)CCCC2O (centres undefined) | 1 |
| CCN(CC)CCOC(=O)C1(C2CCCCC2)CCCCC1 | 1.6 (active) |
| O=c1[nH]c2ccccc2n1CCN1CCN(c2cccc(C(F)(F)F)c2)CC1 | 1.5 (active) |
| NOCC(=O)O | 0.9 |
| O=CN(O)CCCP(=O)(O)O | 2.2 (active) |
| N=C(N)c1ccccc1 | 0.9 |
| CC1=C(/C=C/C(C)=C/C=C/C(C)=C\C(=O)O)C(C)(C)CCC1 | 1.4 (active) |
| CN1C2CCC1CC(OC(c1ccccc1)c1ccccc1)C2 (centres undefined) | 1.7 (active) |
| NCCSSCCN | 0.9 |
| NC(CCCP(=O)(O)O)C(=O)O (centres undefined) | 0.9 |
| NC(=O)C1=CN(C2OC(COP(=O)(O)OP(=O)(O)OC[C@H]3O[C@@H](n4cnc5c(N)ncnc54)C(OP(=O)(O)O)[C@H]3O)C(O)C2O)C=CC1 (some centres undefined) | 0.9 |
| N#Cc1c2nc3ccccc3nc2n2ccc(NC(=O)c3cccs3)cc12 | 1.2 |
| COc1ccc2[nH]cc(CCNC(C)=O)c2c1 | 0.8 |
